MCF10A rerep: inducers of DNA re-replication in MCF 10A breast cells; MCF 10A DNA re-replication, Hoechst nuclear intensity, 48 h; Potency, µM (highest dose often 46.1 µM), actives largely listed as activators; actives 2.9% (n = 350,000); note: nearly all actives have a fitted effect of over 50% in size
SW480 rereplic: induces DNA re-replication in SW480 colon adenocarcinoma cells | SW480 DNA re-replication, Hoechst DNA content imaging, 48 h | Potency, µM (series often up to 46.1 µM), most hits filed as activators | actives 1.8% (n = 340,000) | AID 624297; note: nearly all actives have a fitted effect of over 55% in size
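Treated cells incubate 48 hr (37 C, 5% CO2), are stained 40 min with Hoechst, and nuclear fluorescence is enumerated; a rise in nuclei with high DNA signal marks re-replication.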
KB-V1 cytotox: KB-V1 MDR subline cytotoxicity. KB-V1 MDR cells viability, CellTiter-Glo, 72 h. Potency, µM (doses to about 46.1 µM), most hits filed as cytotoxic. actives 3.4% (n = 400,000). AID 1347076; note: nearly all actives have a fitted effect of over 60% in size
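In this primary screen, KB-V1 cells overexpressing P-gp are incubated with library compounds (lowest to highest concentration) for 72 h at 37 degrees C before a luminescent ATP viability read.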
KB-3-1 tox: kills parental KB-3-1 adenocarcinoma cells. KB-3-1 viability, CellTiter-Glo ATP luminescence, 72 h. Potency, µM (highest dose often 46.1 µM), hits mostly cytotoxic. actives 1.4% (n = 400,000). AID 1347075; note: nearly all actives have a fitted effect of over 60% in size
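Viability of parental KB-3-1 cells, measured by CellTiter-Glo luminescence, followed a 72 h incubation at 37 °C with pinned compounds in phenol-red-free DMEM containing 10% FBS.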
ELG1 repair inh: blocks ELG1-dependent DNA repair in HEK293T cells. AID 504467. HEK293T ELG1-luciferase reporter, luminescence, 16 h; DNA damage induced by 5-fluorouridine. Potency, µM (doses to about 46.1 µM), most hits filed as inhibitors. actives 2.3% (n = 330,000); note: nearly all actives have a fitted effect of over 55% in size
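Reporter activity after DNA damage by 5-fluorouridine is monitored. Compound-treated cells incubate 16 hr at 37 °C, then ONE-Glo is added for 30 min before luminescence reading.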
Each line names hits and unclear results; the compound was inactive in the other large screens. Only some compounds are listed: those with a hit (about 8.1% of all), similar ones and a draw of the others. Calls come from the whole dose curve; as a rule, active = well fitted curve in the direction sought with a large enough effect; inconclusive = small, poorly fitted or top-dose-only effect, or another doubt; inactive = no such curve, though single readings can be large; an effect the other way counts as inactive or inconclusive.

CCc1ccc(OCC(=O)Nc2ccc(S(=O)(=O)N3CCCC3)cc2)c(Br)c1	none
CCOC(=O)N1CCN(C(=O)CCSCCc2ccncc2)CC1	none
CC(=O)c1ccc(N=Cc2c(O)n(-c3cc(Cl)ccc3N3CCOCC3)c(=O)c3ccccc23)cc1	ELG1 repair inh 7.3µM
Cc1cc(C)n(-c2nc3ccccc3nc2Nc2ccc3c(c2)OCO3)n1	MCF10A rerep 16.4µM
C#CC(=O)N(c1ccc(OC)cc1OC)C(C(=O)NC1CCCC1)c1cccs1 (configuration not stated)	MCF10A rerep inconclusive, SW480 rereplic inconclusive
Cc1ccc(NC(=O)CN2C(=O)NC3(CCCCCCC3)C2=O)cc1C	KB-V1 cytotox 23µM
COc1cccc(NC(=O)N(Cc2cc3cc(C)cc(C)c3[nH]c2=O)CC2COCCO2)c1 (configuration not stated)	ELG1 repair inh 7.31µM
Cc1c(S(=O)(=O)N2CCC(C)CC2)c(=O)n(C)c(=O)n1C	ELG1 repair inh inconclusive
NCCNc1ccc([N+](=O)[O-])c(Sc2nc3ccccc3[nH]2)c1	none
O=S1(=O)CC2N=C(N(Cc3ccc(F)cc3Cl)c3ccccc3F)SC2C1 (configuration not stated)	none
COc1ccc(NC(=O)c2cccc(Oc3ccc([N+](=O)[O-])cc3Cl)c2)cc1	MCF10A rerep 6.51µM, SW480 rereplic inconclusive, KB-V1 cytotox inconclusive, KB-3-1 tox inconclusive
Cc1cccc(NS(=O)(=O)c2cccc(C(=O)NCCCN3CCCC3=O)c2)c1	none
CC(C)C(=O)N1CCN(c2ccc(NC(=O)c3ccc4c(c3)OCCO4)cc2Cl)CC1	MCF10A rerep 18µM, KB-V1 cytotox 2.9µM, KB-3-1 tox inconclusive, ELG1 repair inh 5.8µM
Cc1nn(Cc2c(Cl)cccc2Cl)c(C)c1NC(=O)c1cn(-c2ccccc2)nc1-c1ccccc1	MCF10A rerep 4.5µM, SW480 rereplic 8.2µM, KB-V1 cytotox 9.2µM, KB-3-1 tox 8.2µM, ELG1 repair inh inconclusive
COc1cc([N+](=O)[O-])cc(/C=N/NC(=O)Cn2cncn2)c1O	MCF10A rerep 16µM, KB-V1 cytotox inconclusive, KB-3-1 tox inconclusive, ELG1 repair inh inconclusive
Oc1cc(CNCc2ccccc2)c(O)cc1CNCc1ccccc1	MCF10A rerep inconclusive, SW480 rereplic 13µM (no result: ELG1 repair inh)
C[C@@H]1CN(S(=O)C(C)(C)C)[C@H](CCO)/C1=C\c1ccccc1 (some centres not stated)	none (no result: ELG1 repair inh)
COc1ccc(OC)c(/C=C/C(=O)N2CCN(S(=O)(=O)c3cc(C)ccc3C)CC2)c1	MCF10A rerep inconclusive, ELG1 repair inh inconclusive
COc1ccc(CSc2nc(C)cc(=O)[nH]2)cc1Br	KB-V1 cytotox 18µM
CC(C)(C)NS(=O)(=O)c1ccc(CCC(=O)Nc2ccc3c(c2)OCCO3)cc1	KB-V1 cytotox 16.4µM
Cc1ccc(S(=O)(=O)N(CC(=O)NCc2ccncc2)Cc2ccccc2F)cc1	KB-V1 cytotox inconclusive
COc1ccccc1-c1cc(C(F)(F)F)nc(S(=O)(=O)CCCC(=O)NCc2ccc(F)cc2)n1	MCF10A rerep 4.11µM, SW480 rereplic inconclusive, KB-3-1 tox inconclusive, ELG1 repair inh inconclusive
CN(C)c1nc(OCCOC(=O)COc2ccc(Cl)cc2Cl)nc(N(C)C)n1	none
Cc1cccc(C(=O)N[C@H](C(=O)Nc2nnc(C3CC3)s2)C(C)C)c1	KB-V1 cytotox inconclusive
COc1ccc(S(=O)(=O)N2CCc3ccccc32)cc1OC	KB-3-1 tox inconclusive
COc1ccc(S(=O)(=O)N(C)C)cc1NC(=O)Cc1c[nH]c2ccccc12	SW480 rereplic 3.7µM, ELG1 repair inh inconclusive
CCN(CC)S(=O)(=O)c1cccc(C(=O)N[C@H](C(=O)Nc2nc3ccc(F)cc3s2)C(C)C)c1	MCF10A rerep inconclusive, SW480 rereplic inconclusive, KB-V1 cytotox 5.8µM, KB-3-1 tox 14.6µM, ELG1 repair inh inconclusive
Cc1cc(CN(C)C(=O)c2cc(COc3ccc(F)cc3Cl)on2)n[nH]1	KB-V1 cytotox 20.6µM, ELG1 repair inh inconclusive
COc1ccc(C(=O)CCNc2cccc(Cl)c2)cc1	ELG1 repair inh inconclusive
O=C(/C(=C/O)N=Nc1ccccc1)c1ccco1	MCF10A rerep 15µM, SW480 rereplic inconclusive
COc1cc(C(=O)NCC(c2ccco2)N2CCCC2)ccc1OCc1ccc(Cl)cc1Cl (configuration not stated)	MCF10A rerep 18µM, SW480 rereplic inconclusive, KB-V1 cytotox inconclusive (no result: ELG1 repair inh)
CCCCNc1nc(N)nc(-c2cc(Cl)ccc2O)n1	MCF10A rerep 20.6µM, SW480 rereplic inconclusive, KB-V1 cytotox 11.6µM, KB-3-1 tox inconclusive, ELG1 repair inh inconclusive
N=C1/C(=C\c2ccc(-c3cccc(C(=O)O)c3)o2)C(=O)N=C2SC=C(c3ccccc3)N12	MCF10A rerep 3.26µM, SW480 rereplic 8.2µM, ELG1 repair inh inconclusive
CCOC(=O)c1c(NC(=O)CSc2nnc(-c3c[nH]c4ccccc34)n2C)sc2c1CCCC2	KB-3-1 tox inconclusive, ELG1 repair inh inconclusive
O=C(N/N=C/c1ccccn1)c1ccc(Br)cc1	MCF10A rerep inconclusive, SW480 rereplic inconclusive, KB-V1 cytotox 18µM, ELG1 repair inh inconclusive
Cc1ccccc1C1C(C#N)=C2N=C(N)c3c(sc4c3CCCCC4)N2C2=C1C(=O)CC(C)(C)C2 (configuration not stated)	SW480 rereplic inconclusive
C=C(C)c1nc(Oc2ccccc2)nc(Oc2ccccc2)n1	MCF10A rerep 4.11µM, SW480 rereplic inconclusive, KB-3-1 tox inconclusive (no result: ELG1 repair inh)
Cc1onc(-c2ccccc2)c1C(=O)c1c[nH]c(C(=O)NCc2ccccn2)c1	KB-V1 cytotox inconclusive, KB-3-1 tox inconclusive, ELG1 repair inh 16.4µM
COc1ccc2c(c1)C=C/C2=C\c1ccc(N(C)C)cc1	KB-3-1 tox inconclusive (no result: MCF10A rerep, SW480 rereplic, ELG1 repair inh)
CSc1nc(NCc2ccco2)c2ccccc2n1	KB-V1 cytotox 12µM, KB-3-1 tox inconclusive
O=C(CSc1nnc2ccccn12)Nc1ccccc1Cl	ELG1 repair inh inconclusive
CCOC(=O)N1CCN(CCC(=O)Nc2ccc(OC)cc2OC)CC1	none
Cc1c(C(=O)Nc2nc(-c3ccccn3)cs2)oc2ccccc12	MCF10A rerep 23µM, KB-3-1 tox inconclusive
O=C1CCCN1CCCNS(=O)(=O)c1ccc(Br)s1	none
O=C(NNc1nc2cc3c(cc2s1)OCCO3)c1ccc(F)cc1	MCF10A rerep 0.26µM, KB-V1 cytotox inconclusive, KB-3-1 tox inconclusive, ELG1 repair inh inconclusive
CC(C)(C)NC(=O)C12CCC(C)(c3nc4ccccc4nc31)C2(C)C (configuration not stated)	MCF10A rerep inconclusive
COC(=O)c1cc(NC(=O)N2c3ccccc3Sc3ccccc32)cc(C(=O)OC)c1	ELG1 repair inh inconclusive

Compound activity (PubChem)
